In all, about 360,000 compounds went through this assay and about 5,000 (1.4%) were called active.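 Rule for the calls: active = inhibition of 50% or more, scaled per plate between neutral and stimulator controls; inactive = the rest.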 The sample as a whole holds a higher share of actives than the screen did.
Experiment: blockers of Ca2+-induced mitochondrial swelling – biochemical, isolated mouse mitochondria, absorbance, primary screen (AID 602449);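 note: 0% = DMSO wells given calcium and 100% = 1 mM EGTA wells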
Conditions: 30 min, at 10 µM, active compounds read high

**Q.** With `COc1ccc(C(=O)NC2(C(F)(F)F)NC(=O)N(CCCc3ccccc3)C2=O)c(OC)c1OC` (stereo not drawn) as the molecule, how does the inhibition read?
**A.** 11.9% (inactive)

**Q.** With `Cc1noc(C)c1COC(=O)c1cc2ccccc2cc1O` as the molecule, how does the inhibition read?
**A.** 1% (inactive)

**Q.** For `O=S(=O)(Nc1ccc(Cl)cn1)c1cnc(Cl)c(Br)c1`, which inhibition is on record?
**A.** 12.7% (inactive)

**Q.** Which inhibition does the source give for `CC(NS(=O)(=O)c1ccc(Cl)cc1)C(=O)Nc1ccc2c(c1)OCCO2` (stereo not drawn) here?
**A.** -0.3% (inactive)

**Q.** Which inhibition does the source give for `Cc1ccc2c(c1)C1CN(C)CCC1N2S(=O)(=O)c1ccc(Oc2ccc([N+](=O)[O-])cc2)cc1` (stereo not drawn) here?
**A.** 83.1% (active)

**Q.** Which inhibition does the source give for `C/C(=N\Nc1ccc([N+](=O)[O-])cc1)c1ccc(-n2nncc2C(C)(C)C)cc1` here?
**A.** 20.4% (inactive)

**Q.** Which inhibition does the source give for `O=C(OC(C(=O)NC1CCCC1)c1ccc(F)cc1)c1ccno1` (stereo not drawn) here?
**A.** -3.3% (inactive)

**Q.** Which inhibition does the source give for `CN(CC(=O)Nc1ccc(OC(F)(F)F)cc1)C(=O)C1CCC1` here?
**A.** -0.8% (inactive)

**Q.** For `COc1ccccc1C(=O)Nc1ccc(Nc2ccccc2)cc1`, which inhibition is on record?
**A.** 0.9% (inactive)

**Q.** For `Cc1ccccc1C1CC(c2cccs2)=NN1S(C)(=O)=O` (stereo not drawn), which inhibition is on record?
**A.** -0.3% (inactive)

**Q.** With `O=C(C[C@H]1C[C@@H]2c3cc(NC(=O)C4CCC4)ccc3O[C@@H]2[C@H](CO)O1)NC1CCCCC1` as the molecule, how does the inhibition read?
**A.** -0.5% (inactive)

**Q.** For `O=C(NCc1ccncc1)C1CCN(C(=O)c2cccc(Cl)c2)CC1`, which inhibition is on record?
**A.** 0.5% (inactive)

**Q.** With `Cc1ccccc1OCCOc1ccc([N+](=O)[O-])cc1/C=N/n1cnnc1` as the molecule, how does the inhibition read?
**A.** 3.3% (inactive)

**Q.** For `CN1CCN(c2ncc3c(n2)CC(c2ccccc2F)CC3=O)CC1` (stereo not drawn), which inhibition is on record?
**A.** 1.4% (inactive)

**Q.** Which inhibition does the source give for `Cc1ccc(OCCNC(=O)CNC(=O)c2ccc(C)c(C)c2)cc1` here?
**A.** -0.6% (inactive)

**Q.** With `CC(=O)Nc1cccc(-c2nc3ccccc3s2)c1C` as the molecule, how does the inhibition read?
**A.** -0.5% (inactive)

**Q.** Which inhibition does the source give for `CCN(c1ccccc1)S(=O)(=O)c1ccc(NC(=O)C(C)(C)C)cc1` here?
**A.** -1.2% (inactive)

**Q.** Which inhibition does the source give for `CC(C)(C)c1ccc(S(=O)(=O)N2CCN(C(=O)c3ccc4c(c3)C(=O)N(Cc3ccncc3)C4=O)CC2)cc1` here?
**A.** 32.6% (inactive)

**Q.** Which inhibition does the source give for `O=S(=O)(Nc1ccc(O)c2ccccc12)c1ccc(OC(F)(F)F)cc1` here?
**A.** 34.9% (inactive)

**Q.** Which inhibition does the source give for `CCCN1C2=C(C(=O)CCC2)C(c2ccc(O)c(Br)c2)C2=C1CCCC2=O` here?
**A.** 0.7% (inactive)

**Q.** For `CC(=O)Nc1ccc(CC#N)cc1`, which inhibition is on record?
**A.** 2.1% (inactive)

**Q.** For `O=C(Nc1ccccc1)Nc1nnc(COc2ccccc2F)s1`, which inhibition is on record?
**A.** 69.5% (active)

**Q.** Which inhibition does the source give for `CCn1c(=O)n(CC)c2cc(N3CCCC3)c(NC(=O)c3ccccc3Br)cc21` here?
**A.** 0.5% (inactive)

**Q.** For `NC1=NC[C@@H](Cc2ccc(O)cc2)N1CC1CCCCC1`, which inhibition is on record?
**A.** 0.7% (inactive)

**Q.** With `O=C(COc1ccc(Cl)cc1)NCCS(=O)(=O)N1CCN(c2ccc(F)cc2)CC1` as the molecule, how does the inhibition read?
**A.** 1.5% (inactive)

**Q.** With `CN(Cc1nc2ccccc2c(=O)[nH]1)Cc1cc(=O)oc2ccc3ccccc3c12` as the molecule, how does the inhibition read?
**A.** -0.3% (inactive)

**Q.** Which inhibition does the source give for `O=C(COc1ccc(Cl)cc1)Nc1ccc2c(c1)OCO2` here?
**A.** -0.4% (inactive)

**Q.** With `O=S1(=O)CC(N2CCC(Cc3ccccc3)CC2)CN1Cc1ccccc1` (stereo not drawn) as the molecule, how does the inhibition read?
**A.** 0.9% (inactive)

**Q.** For `Cc1ccc(-n2c(C)cc(C(=O)CSc3nnc4ccccn34)c2C)cc1`, which inhibition is on record?
**A.** 5% (inactive)

**Q.** For `COc1ccc(NC(=O)Nc2ccc3nsnc3c2)cc1`, which inhibition is on record?
**A.** 87.9% (active)

**Q.** For `COc1ccc(CN(Cc2ccco2)S(=O)(=O)c2ccc(S(=O)(=O)N3CCCC3)cc2)cc1`, which inhibition is on record?
**A.** 11.4% (inactive)

**Q.** For `Cc1ccc(SCCSc2ncccn2)cc1`, which inhibition is on record?
**A.** 1.5% (inactive)

**Q.** With `CCCc1ccc(-c2c(C)sc(NC(=O)c3ccnn3C)c2C#N)cc1` as the molecule, how does the inhibition read?
**A.** 99.7% (active)

**Q.** For `CCC(C(=O)NCc1ccc(OC)cc1)n1nc(C)n2c(cc3occc32)c1=O` (stereo not drawn), which inhibition is on record?
**A.** 0.5% (inactive)

**Q.** Which inhibition does the source give for `COc1ccc2c(c1)c(=Cc1ccc(N(C)C)cc1)c1cc(-c3ccccc3)[n+](C)n12` here?
**A.** 80.7% (active)

**Q.** For `N#Cc1ccc(C(=O)Nc2nc(-c3cccs3)c(C(=O)C(F)(F)F)s2)cc1`, which inhibition is on record?
**A.** 87.5% (active)

**Q.** For `CC(=O)c1c(C)[nH]c(C(=O)CN2C(=O)NC(C)(C)C2=O)c1C`, which inhibition is on record?
**A.** -0.1% (inactive)

**Q.** With `COc1ccc(Cl)cc1NC(=O)CN(C)Cc1ccc(OC)c(OC)c1` as the molecule, how does the inhibition read?
**A.** 0.9% (inactive)

**Q.** For `O=C(Nc1nnc(S(=O)(=O)N2CCCCCC2)s1)c1cccc(Br)c1`, which inhibition is on record?
**A.** 79.7% (active)

**Q.** With `COCCCNC(=O)C1CCN(c2ccc(N3CCOCC3)nn2)CC1` as the molecule, how does the inhibition read?
**A.** 0.3% (inactive)

**Q.** With `Cc1c(NC(=O)CCCOc2ccccc2)cccc1[N+](=O)[O-]` as the molecule, how does the inhibition read?
**A.** 0.1% (inactive)

**Q.** Which inhibition does the source give for `Cc1ccc(C(=O)N/C(=C/c2cccnc2)C(=O)O)cc1` here?
**A.** 0.9% (inactive)

**Q.** For `O=C(CSc1nc(C2CC2)nc2ccccc12)Nc1cccc(O)c1`, which inhibition is on record?
**A.** -0.4% (inactive)

**Q.** For `c1ccc(-c2cc3c(NCC4COc5ccccc5O4)ncnc3s2)cc1` (stereo not drawn), which inhibition is on record?
**A.** 91.4% (active)

**Q.** With `Cc1ccc(Sc2ccc(NC(=O)c3ccc(F)cc3)cc2C#N)cc1` as the molecule, how does the inhibition read?
**A.** 72.3% (active)

**Q.** With `Cc1ccc(C)c(S(=O)(=O)N2CCN(c3ncnc4sccc34)CC2)c1` as the molecule, how does the inhibition read?
**A.** 86.5% (active)

**Q.** With `Cc1cc(C(=O)NC2CCN(Cc3ccccc3)CC2)n[nH]1` as the molecule, how does the inhibition read?
**A.** -1.6% (inactive)

**Q.** For `CC(=O)c1c(C)[nH]c(C(=O)COC(=O)CCOc2ccc(C)cc2)c1C`, which inhibition is on record?
**A.** -2.4% (inactive)

**Q.** Which inhibition does the source give for `c1ccc2cc3c(NCCN4CCOCC4)ccnc3cc2c1` here?
**A.** 1.4% (inactive)

**Q.** Which inhibition does the source give for `C[C@H](NC(=O)NCCc1ccccc1)C(=O)O` here?
**A.** -2.9% (inactive)

**Q.** For `COC(=O)[C@@]12C[C@@H](CC(=O)NCCCCc3ccccc3)C(=O)N(Cc3ccccc3)C1=CCC(C)(C)C2`, which inhibition is on record?
**A.** -0.7% (inactive)

**Q.** Which inhibition does the source give for `Cc1cc(C(=O)OCC(=O)NCc2ccco2)c(C)n1-c1ccccc1` here?
**A.** -0.8% (inactive)

**Q.** Which inhibition does the source give for `CCCCCC(O)c1cccc(OCc2ccc3ccccc3n2)c1` (stereo not drawn) here?
**A.** 50.9% (active)

**Q.** For `O=C(CSc1ccc(-c2ccco2)nn1)NCc1ccc2c(c1)OCO2`, which inhibition is on record?
**A.** -0.3% (inactive)

**Q.** With `C/C(=N/NC(=S)Nc1ccccc1)c1ccc2c(c1)OCO2` as the molecule, how does the inhibition read?
**A.** -0.4% (inactive)

**Q.** Which inhibition does the source give for `CC(C)(C)c1ccc(SCCc2ccncc2)cc1` here?
**A.** 105% (active)

**Q.** With `O=C(Nc1ccccc1)c1ccccc1Br` as the molecule, how does the inhibition read?
**A.** -0.9% (inactive)

**Q.** With `O=C(CCN1C(=O)C2CCCCC2C1=O)Nc1ccc(OC(F)F)cc1` (stereo not drawn) as the molecule, how does the inhibition read?
**A.** -2% (inactive)

From PubChem BioAssay AID602449 (Sanford-Burnham Center for Chemical Genomics, 2012)
